# In the library only some 1.2% were active in any assay of this set; here they are far more common.
# NSD2 inh: inhibitors of human histone methyltransferase NSD2; NSD2 peptide methylation, AlphaScreen, 120 min; O96028; 310,000 tested, 0.54% active; inhibition, % at 12.5 µM; in the data active means inhibition above about 50%
# Target sequence (O96028 whole entry, looked up): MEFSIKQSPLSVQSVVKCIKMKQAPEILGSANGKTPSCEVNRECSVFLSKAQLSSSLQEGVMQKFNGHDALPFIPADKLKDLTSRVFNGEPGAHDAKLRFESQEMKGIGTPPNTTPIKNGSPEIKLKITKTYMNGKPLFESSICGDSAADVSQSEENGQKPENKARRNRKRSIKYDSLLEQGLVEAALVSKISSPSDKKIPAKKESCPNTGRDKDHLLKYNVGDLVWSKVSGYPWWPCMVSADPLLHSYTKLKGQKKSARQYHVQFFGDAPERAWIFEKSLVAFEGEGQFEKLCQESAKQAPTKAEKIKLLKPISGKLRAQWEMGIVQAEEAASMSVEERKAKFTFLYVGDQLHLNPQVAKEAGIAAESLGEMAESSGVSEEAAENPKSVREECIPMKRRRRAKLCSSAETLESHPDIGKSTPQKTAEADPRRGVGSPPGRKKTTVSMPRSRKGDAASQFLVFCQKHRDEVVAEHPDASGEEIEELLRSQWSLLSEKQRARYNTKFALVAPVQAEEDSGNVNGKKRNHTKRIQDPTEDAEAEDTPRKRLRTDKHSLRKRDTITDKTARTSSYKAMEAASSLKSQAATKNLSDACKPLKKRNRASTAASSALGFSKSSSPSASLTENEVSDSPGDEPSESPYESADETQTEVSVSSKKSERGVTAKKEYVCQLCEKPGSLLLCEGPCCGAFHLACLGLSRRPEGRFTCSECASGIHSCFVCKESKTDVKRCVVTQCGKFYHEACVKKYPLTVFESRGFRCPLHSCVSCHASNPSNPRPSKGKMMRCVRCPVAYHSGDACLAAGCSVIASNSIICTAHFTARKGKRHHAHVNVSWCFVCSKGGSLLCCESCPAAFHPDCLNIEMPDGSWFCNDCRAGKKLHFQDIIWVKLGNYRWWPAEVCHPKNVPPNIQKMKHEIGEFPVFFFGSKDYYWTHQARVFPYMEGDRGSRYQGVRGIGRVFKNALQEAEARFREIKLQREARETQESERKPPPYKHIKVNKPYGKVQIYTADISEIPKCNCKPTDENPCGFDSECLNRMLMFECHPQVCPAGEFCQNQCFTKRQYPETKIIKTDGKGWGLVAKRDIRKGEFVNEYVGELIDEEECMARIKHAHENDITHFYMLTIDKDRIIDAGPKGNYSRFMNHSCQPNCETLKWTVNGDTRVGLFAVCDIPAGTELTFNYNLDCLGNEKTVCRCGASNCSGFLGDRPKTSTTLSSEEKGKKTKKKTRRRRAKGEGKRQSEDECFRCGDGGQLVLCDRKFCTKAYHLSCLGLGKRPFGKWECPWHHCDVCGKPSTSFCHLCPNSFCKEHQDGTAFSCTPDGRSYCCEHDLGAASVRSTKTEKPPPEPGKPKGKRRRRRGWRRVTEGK
# PglD inh: blocks C. jejuni PglD acetyltransferase activity | purified PglD enzyme, DTNB colorimetric CoA detection | inhibition, % at 12.5 µM | 360,000 tested, 0.098% active | AID 602405; in the data active means inhibition above about 16%, passing the limit was not always enough; inconclusive means no clear call, values can overlap the other calls
# C2C12 statin: protects C2C12 myotubes from simvastatin toxicity | ATP luminescence, 48 h; scaled: DMSO 0, geranylgeraniol control 100 | rescue of ATP level, % at 7.49 µM | 330,000 tested, 0.78% active | AID 602340;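 active means mean ATP rescue above about 67%, or every replicate alone reaching that limit, limit read from the data, passing the limit was not always enough; inconclusive means no clear call, values can overlap the other calls; inactive means mean under the limit and some replicate under it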;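 further: myotubes were challenged with 10 µM simvastatin during compound exposure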
# miR122 inh: inhibitors of miR-122 in Huh7 cells | Huh7 miR-122 Renilla luciferase sensor, 48 h; neutral wells = 0, positive control = 100 | activation (reporter increase), % at 12.5 µM | 340,000 tested, 0.3% active;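 active means mean replicate activation score at least 90 and every replicate individually at or above 90; inconclusive means only one of the two criteria met; inactive means neither criterion met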;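 further: higher luciferase means less miR-122 activity so hits act as miR-122 inhibitors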
# Active calls of the source: *; ? = inconclusive; . = no result shown; [ ] = remark or other dose.
SMILES,NSD2 inh,PglD inh,C2C12 statin,miR122 inh
CCCC(=O)Nc1ccc2c(c1)C(=O)N(C)[C@H]1CC[C@@H](CC(=O)NCCc3ccccc3)O[C@@H]1CO2,.,.,14,7[16.7 µM]
Cc1cc(=O)[nH]c(SCC(=O)NC2CCCCC2)n1,-3,5,28,-4
COc1cccc(C(=O)Nc2ccccc2C(=O)N2CCCC2)c1,-1,-1,100*,-30
CCSc1nnc2nc(C)cc(C)n12,6,2,.,2
CCOC(=O)c1ccccc1NC(=O)C1COc2ccccc2O1 (configuration not stated),0,-2,94*,6
Cc1cc(C(F)(F)F)c2sc(N)nc2n1,-1,-3,85*,-3
C[C@@H]1CCCCO[C@@H](CN(C)C(=O)c2ccncc2)[C@@H](C)CN([C@H](C)CO)C(=O)c2cc(NC(=O)c3ccccc3)ccc2O1,.,1,.,3[16.7 µM]
O=C(c1ccc2c(c1)C(=O)N(Cc1ccco1)C2=O)N1CCOCC1,-5,2,4,-5
C[C@H](CO)N1C[C@H](C)[C@@H](CN(C)C(=O)CN(C)C)Oc2cc(C#CC(C)(C)O)ccc2S1(=O)=O,.,0,20,16[16.7 µM]
COc1ccccc1-c1nnc(SCC(=O)NC2CCCCC2)o1,.,-3,7,1
Cc1noc(C)c1S(=O)(=O)Nc1ccc2c(c1)C(=O)N([C@H](C)CO)C[C@H](C)[C@H](CN(C)CC1CCCCC1)OCCCC[C@H](C)O2,.,-3,-94,-12[16.7 µM]
CCNC(=S)NNC(=O)C1CCCCC1,13,-3,.,140*
Nc1c2c(nc3ccccc13)N(c1ccccc1)CC2,-1,-5,7,3
C/C=C/c1cnc2c(c1)C(=O)N([C@@H](C)CO)C[C@H](C)[C@H](CN(C)C(=O)C1CC1)O2,.,.,-8,-3[16.7 µM]
C[C@@H]1CCCCO[C@H](CN(C)S(=O)(=O)c2ccc(Cl)cc2)[C@H](C)CN([C@@H](C)CO)C(=O)c2cc(NS(C)(=O)=O)ccc2O1,.,-5,163*,5[16.7 µM]
C[C@@H]1CN([C@H](C)CO)C(=O)c2cccc(NC(=O)C3CC3)c2O[C@@H]1CN(C)Cc1ccccc1,.,1,-5,-5[16.7 µM]
CCCC(c1nnnn1Cc1ccc(OC)cc1)N1CCN(c2ccccc2)CC1 (configuration not stated),1,0,137*,-1
O=C1C(=C(c2ccccc2)c2ccccc2)Nc2ccccc21,28,-6,100*,-13
N=C1SCC(=O)N1c1ncc(Cc2ccccc2Cl)s1,-1,-3,8,-17
C[C@H](CO)N1C[C@H](C)[C@@H](CN(C)C(=O)Nc2ccc3c(c2)OCO3)Oc2ccc(NS(=O)(=O)c3cccs3)cc2CC1=O,.,-2,-13,8[16.7 µM]
COc1ccc(C(=O)Nc2ncccc2C)cc1S(=O)(=O)N1CCCc2ccccc21,3,.,.,.
Cc1ccc(OCCCn2c(CO)nc3ccccc32)cc1,2,-3,134*,4
O=C(Nc1nc2c(s1)CCCC2)c1ccc(Br)o1,1,3,112*,0
O=C(C[C@@H]1CC[C@@H](NC(=O)Nc2ccc3c(c2)OCO3)[C@@H](CO)O1)NCc1ccc2c(c1)OCO2,.,-3,0,.
C[C@@H]1CCCCO[C@H](CN(C)Cc2ccccc2)[C@@H](C)CN([C@@H](C)CO)C(=O)c2cc(NC(=O)Cc3ccccc3)ccc2O1,.,-5,.,-6[16.7 µM]
SMILES,NSD2 inh,PglD inh,C2C12 statin,miR122 inh
Cc1cc(S(=O)(=O)NCC2CC2)c(Cl)cc1Cl,-2,0,10,105*
CNC(=O)C[C@H]1CC[C@H]2[C@H](COc3ccc(NC(=O)C(C)C)cc3C(=O)N2C)O1,.,0,-3,-10[16.7 µM]
CN(C)/C=C1\N=C(c2cccnc2Oc2ccc(Cl)cc2)OC1=O,1,-3,115*,0
COc1cc(CCC(=O)OCc2nnc(-c3ccccc3)o2)cc(OC)c1OC,23,-5,104*,1
CC(C)CC#Cc1cnc2c(c1)C(=O)N([C@H](C)CO)C[C@H](C)[C@H](CN(C)S(C)(=O)=O)O2,.,-2,2,29[16.7 µM]
O=C(CC1C(=O)OCN1C(=O)OCc1ccccc1)OCC(=O)c1ccccc1 (configuration not stated),.,4,103*,1
C=CCOc1ccc(CNn2nnnc2N)cc1,1,4,.,-2
Cc1nc2[nH]c(=S)[nH]c(=O)c2nc1C,4,-8,8,1
CCCCCC(=O)Nc1cc(S(=O)(=O)O)cc2cc(S(=O)(=O)O)cc(O)c12,105*,.,.,.
O=C(Nc1ccccn1)c1ccc(C(=O)c2ccccc2)cc1,-1,-1,13,-5
CC(=O)Nc1ccc(S(=O)(=O)Oc2ccc(N3C(=O)C4CCCCC4C3=O)cc2)cc1 (configuration not stated),2,2,124*,-1
CCOC(=O)n1c(=O)n(Cc2c(Cl)cccc2Cl)c2ccccc21,-1,.,175*,32
CC1(C)Cc2nc3sc4c(OCc5ccccc5)ncnc4c3cc2CO1,18,3,74*,-13
Cc1ccc(NC(=O)C2CCCC2)c(C)c1,1,.,.,.
Cc1noc(C)c1NC(=O)Nc1cccc2c1O[C@H](CN(C)C(=O)Nc1cccc3ccccc13)[C@@H](C)CN([C@H](C)CO)C2=O,.,16*,0,-6[16.7 µM]
Cc1c(C(Nc2ccccn2)c2ccccc2)c(=O)n(-c2ccccc2)n1C (configuration not stated),-6,.,81*,1
COc1ccc(S(=O)(=O)N(C)C[C@@H]2Oc3ccc(NC(=O)Cc4ccccc4)cc3C(=O)N([C@H](C)CO)C[C@@H]2C)cc1,.,0,-33,-5[16.7 µM]
N#Cc1c(-c2ccccc2)nc(SCC(=O)NC2CCCCC2)[nH]c1=O,3,.,.,.
C[C@H](CO)N1C[C@H](C)[C@H](CN(C)Cc2ccc(C(=O)Nc3ccccc3N)cc2)Oc2ccc(NS(=O)(=O)c3cccs3)cc2C1=O,.,2,-126,70[16.7 µM]
COc1ccc(S(=O)(=O)N(C)C[C@@H]2Oc3ccc(NC(=O)C4CCCCC4)cc3C(=O)N([C@H](C)CO)C[C@H]2C)cc1,.,0,3,1[16.7 µM]
CC1COCC(C)N1C1=C(Cl)C(=O)c2ccccc2C1=O (configuration not stated),107*,-3,-204,.
CO[C@H]1CN(C)C(=O)c2cc(NC(=O)NC(C)C)ccc2OC[C@H](C)NC[C@H]1C,.,1,-6,-5[16.7 µM]
COc1ccc(NC(=O)Nc2cccc3c2O[C@@H](CN(C)C(=O)Nc2ccccc2)[C@H](C)CN([C@@H](C)CO)C3=O)cc1,.,-1,9,-1[16.7 µM]
C[C@@H]1CCCCO[C@H](CN(C)C(=O)Nc2ccc3c(c2)OCO3)[C@@H](C)CN([C@H](C)CO)C(=O)c2cc(NC(=O)c3ccncc3)ccc2O1,.,-1,.,-3[16.7 µM]
CCOC(=O)c1c(NC(=O)c2ccccc2N(C)S(=O)(=O)c2ccccc2)sc2c1CCCC2,-1,-4,.,162*
